Source: PubChem BioAssay AID1159580 (chemical genetic matrix, 2015)
Screen size: about 5,500 compounds; about 2,000 (36%) were called active. About 18% were inconclusive and are not listed. No stated cut-off is given here; in the data, active means normalized growth mostly below about 0.91 (no sharp cut-off); inconclusive means no clear call, values can overlap the other calls; inactive means mostly above about 0.92. The list shows a part of the results.

Assay: chemical genetic growth profiling, strain panel (AID 1159580);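 further: tested at 20 µM; growth read once vehicle control cultures reached saturation at 30 °C; 1 = growth at the plate median or of vehicle wells; lower values mean less growth of the strain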
Settings: growth OD

Measured: normalized growth

CC(C)c1nc2ccccc2[nH]1
inactive: S. cerevisiae deletion strains, locus YAL013W, strain DEP1, hits give low values 1.01 | S. cerevisiae deletion strains, locus YBR229C, strain ROT2, hits give low values 1.03 | S. cerevisiae deletion strains, locus YCL061C, strain MRC1, hits give low values 1.01 | S. cerevisiae deletion strains, locus YDL101C, strain DUN1, hits give low values 1.03 | S. cerevisiae deletion strains, locus YDL134C, strain PPH21, hits give low values 1.02 | S. cerevisiae deletion strains, locus YDR150W, strain NUM1, hits give low values 0.993 | S. cerevisiae deletion strains, locus YEL061C, strain CIN8, hits give low values 1.01 | S. cerevisiae deletion strains, locus YGR078C, strain PAC10, hits give low values 1.01 | S. cerevisiae deletion strains, locus YHR030C, strain SLT2, hits give low values 1.02 | S. cerevisiae deletion strains, locus YHR087W, strain rtc3, hits give low values 1.03 | S. cerevisiae deletion strains, locus YJR043C, strain POL32, hits give low values 1 | S. cerevisiae deletion strains, locus YJR075W, strain HOC1, hits give low values 1.02 | S. cerevisiae deletion strains, locus YLR039C, strain RIC1, hits give low values 1.01 | S. cerevisiae deletion strains, locus YLR058C, strain SHM2 (second series), hits give low values 1.01 | S. cerevisiae deletion strains, locus YLR085C, strain ARP6, hits give low values 1.03 | S. cerevisiae deletion strains, locus YLR262C, strain YPT6, hits give low values 1 | S. cerevisiae deletion strains, locus YML094W, strain GIM5, hits give low values 1.01 | S. cerevisiae deletion strains, locus YMR219W, strain ESC1, hits give low values 1.01 | S. cerevisiae deletion strains, locus YMR263W, strain SAP30, hits give low values 1.02 | S. cerevisiae deletion strains, locus YNL128W, strain TEP1, hits give low values 1.01 | S. cerevisiae deletion strains, locus YNL153C, strain GIM3, hits give low values 1.01 | S. cerevisiae deletion strains, locus YNL298W, strain CLA4 (second series), hits give low values 1 | S. cerevisiae deletion strains, locus YNL322C, strain KRE1, hits give low values 1.02 | S. cerevisiae deletion strains, locus YNR030W, strain Alg12, hits give low values 1.01 | S. cerevisiae deletion strains, locus YOL006C, strain TOP1, hits give low values 1 | S. cerevisiae deletion strains, locus YPL055C, strain LGE1, hits give low values 1.04 | S. cerevisiae deletion strains, locus YPL241C, strain CIN2, hits give low values 1 | S. cerevisiae deletion strains, locus YPR135W, strain CTF4, hits give low values 1.05 | S. cerevisiae strains, strain wild type, hits give low values 1.01
